# MsrA inhibitor: inhibits bovine methionine sulfoxide reductase A. inhibition, % at 15.5 µM. AID 651718. purified bovine MsrA, absorbance read-out. 360,000 tested, 0.75% active; in the data active = inhibition above about 4.5%;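 note: 0% = vehicle wells with enzyme and 100% = reference inhibitor wells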
# NadD block: NadD (S. aureus) enzyme inhibition | purified NadD enzyme, colorimetric absorbance read-out | inhibition, % at 20 µM | 360,000 tested, 0.78% active | AID 602399; in the data active = inhibition above about 26%
# bovine MsrA act: activates bovine MsrA enzyme; purified bovine MsrA, absorbance read-out; activation, % at 10.6 µM; 360,000 tested, 0.3% active; in the data active = activation above about 7.5%;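 note: 0% = vehicle and 100% = reference activator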
# rCAG binder: binds r(CAG) RNA repeats; r(CAG) RNA repeat, TO-PRO-1 dye displacement fluorescence; inhibition, % at 3 µM; 370,000 tested, 1.3% active; AID 651821;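 active = inhibition above the plate cutoff, the mean of all test compounds on that plate plus 3 SD, cut at about 35% in these data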;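 note: 0% = DMSO alone and 100% = 100 µM mitoxantrone as full dye displacement; higher means more dye released from RNA so lower well fluorescence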
# MsrA activ conf: bovine methionine sulfoxide reductase A activation confirmed. shares compounds with bovine MsrA act. purified bovine MsrA, absorbance read-out. activation, % at 10.6 µM. 1,000 tested, 12% active. AID 602270; in the data active = activation above about 4%;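 note: enzyme coupled to thioredoxin and thioredoxin reductase with NADPH; 0% = vehicle wells and 100% = reference activator wells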
# Numbers without * were called inactive; . = no result given. Only some compounds are listed: those with a hit (about 2.7% of all), similar ones and a draw of the others.
SMILES,MsrA inhibitor,NadD block,bovine MsrA act,rCAG binder,MsrA activ conf
CC1(c2ccc(OC(F)F)cc2)NC(=O)N(CC(=O)Nc2ccccc2)C1=O (centres undefined),1,0,-1,1,.
CCOC(=O)C1(Cc2ccccc2)CCN(Cc2csc(C(C)=O)c2)CC1,2,-3,9.8*,-10,-1
COc1cc(CNC(C)C)c(Br)cc1OC1CCCC1,-2,1,-1,-3,.
CC(C)(O)CN(CCCNC(=S)Nc1ccccc1)C(=S)Nc1ccccc1,0,-3,14*,1,0
CC(=O)NC1(c2ccc(F)cc2)CCN(C(=O)Nc2ccc(F)cc2F)CC1,-1,-1,8.6*,-1,0
Oc1c(Cl)cc(Oc2cc(Cl)c(O)c(CN3CCOCC3)c2)cc1CN1CCOCC1,0,-3,8.7*,4,-1
CCCCCn1c(=O)c2ccccc2n2c(=S)[nH]nc12,0,1,9.6*,10,-3
CCNC(=O)N(C)c1nncnc1C(=O)NC,-1,-6,21*,2,-2
O=C(O)c1ccccc1CSc1nc2ccccc2[nH]1,-2,2,-5,-1,.
O=C(N/N=C/C=C/c1ccccc1)c1cc(C2CC2)[nH]n1,4,1,-6,1,.
COc1cccc(C(=O)N=c2sc3cc(S(C)(=O)=O)ccc3n2C)c1,3,-8,-3,4,.
CC[C@H](C)[C@@H](C(=O)NCCCCCCCCCCC(=O)N1CCNCC1)n1cc(CCCCN=C(N)N)nn1,0,-6,9.3*,-2,0
Cc1ccc(NC(=S)N/N=C/c2ccc([N+](=O)[O-])s2)cc1,1,-3,9.2*,28,2
C/C(=N\NC(=S)NC(C)C)c1ccc(Cl)s1,4,1,-5,-3,.
COc1ccc(-c2nc3c(Cl)cc(C(F)(F)F)cn3c2Cc2ccccc2C(F)(F)F)cc1OC,1,14,-7,7,.
CCOc1ncccc1C(=O)Nc1ccccc1C(=O)NCc1ccc2c(c1)OCO2,0,1,-5,2,.
COC1=CC(=O)c2c(ccc3ncnc(N)c23)C1=O,2,0,35*,1,30*
C[C@@H]1CN([C@H](C)CO)C(=O)CCCn2nncc2CO[C@H]1CN(C)Cc1ccc2cccnc2c1,0,-4,-2,0,.
COc1ccc(C(CNc2ccc(C(F)(F)F)cn2)N(C)C)cc1OC (centres undefined),-1,-9,-3,-1,.
CC1CCCC(NC(=O)COC(=O)c2ccc([N+](=O)[O-])s2)C1C (centres undefined),2,-4,21*,0,5.4*
CCC(CC)C(=O)Nc1cccc(SC)c1,0,.,.,3,.
N#Cc1ccccc1NC(=O)CN1C(=O)NC(Cc2c[nH]c3ccccc23)C1=O (centres undefined),-1,3,8.0*,5,5.4*
Cn1c2ccccc2c(=O)c2cc(C#Cc3cccc(N)c3)ccc21,.,21,-4,.,.
N#Cc1cn(-c2ccccc2)nc1-c1ccc2c(c1)OCCO2,0,4,0,-3,.
COc1ccc(C(=O)N(C)[C@H]2C[C@H]3c4[nH]c5cccc(-c6ccccc6)c5c4CCN3C[C@H]2[C@H](C)O)cc1,.,.,.,12,.
SMILES,MsrA inhibitor,NadD block,bovine MsrA act,rCAG binder,MsrA activ conf
O=S1(=O)c2ccc(Br)cc2OC[C@@H](c2ccccc2)N1Cc1cn(Cc2ccccc2)nn1,.,.,.,7,.
COc1ccc(-c2csc(NC(=O)C3=COCCO3)n2)cc1OC,0,-6,11*,2,-2
C[C@@H]1CN([C@@H](C)CO)C(=O)CCCn2nncc2CO[C@H]1CN(C)Cc1ccc(O)cc1,0,.,.,2,.
CC(=O)c1ccc(Nc2nc3ccc(C)cc3n3cnnc23)cc1,-1,-2,8.2*,10,-1
COC(=O)c1ccccc1S(=O)(=O)N1CCC(C(=O)NC2CCCCC2)CC1,0,-7,11*,-1,-2
Cc1ccc(C(=O)N2CCCc3ccccc32)c(F)c1F,0,-3,-4,-5,.
CCOC(=O)c1sc(=S)n(-c2ccccc2)c1SC,3,-1,9.2*,0,-5
CCN(CC)c1ccc(/C=N/NC(=O)c2ccc3c(c2)OCCO3)cc1,3,-1,-1,-2,.
COc1ccccc1C(=O)NCCC(=O)NCCCSc1ccccc1,0,-5,9.8*,-3,0
O=C(Nc1ccc2c(c1)OCCO2)C(C1CC1)N1CCN(C/C=C/c2ccccc2)CC1 (centres undefined),-1,-5,-2,4,.
O=[N+]([O-])c1ccc(Sc2nc3ccccc3o2)c([N+](=O)[O-])c1,2,-8,7.7*,1,2
Cn1c(CO)cnc1SCC(=O)c1ccc(Br)cc1,2,-4,13*,2,-3
O=C(OCc1c(-c2ccccc2)ncc2ccccc12)c1ccc(Cl)cc1Cl,-2,7,-5,-1,.
COc1cccc(C(=O)C2CCCN(Cc3c(C)n(C)n(-c4ccccc4)c3=O)C2)c1 (centres undefined),2,-10,-2,-2,.
CC(Oc1ccc(Cl)cc1)c1ccc(C#N)c(=O)[nH]1 (centres undefined),3,1,-14,3,.
Cc1ccc(C(=O)Nc2cccc(C(=O)N3CCOCC3)c2)cc1Cl,-1,0,21*,-4,-3
COc1ccccc1CNC(=O)CCNC(=O)Cn1cnc2ccccc2c1=O,-1,-3,8.8*,-2,0
O=C(Nc1ccc(S(=O)(=O)Nc2cnc3ccccc3n2)cc1)c1ccc(F)cc1,2,-4,-3,31,.
CCc1nn(CC(=O)NCCCN2CCOCC2)c(=O)c2cc3cc(F)ccc3n12,1,1,7.9*,-2,-1
COCCN1C(=O)c2cc(C(=O)Nc3ccc(OC)c(OC)c3)ccc2C1Nc1ccc(OC)c(OC)c1 (centres undefined),2,6,12*,0,-1
O=C(C1CCN(S(=O)(=O)N2CCOCC2)CC1)N1CCN(c2ccccc2)CC1,0,-4,10*,3,-2
CN1/C(=C\C(=O)Nc2ccc(Br)cc2)C(C)(C)c2ccccc21,1,2,-12,0,.
Cc1ccc(S(=O)(=O)N2C(c3cccc(Cl)c3)CC=C(C(=O)O)C2c2cccc(Cl)c2)cc1 (centres undefined),0,.,.,4,.
O=C1c2cccc3cccc(c23)C(=O)N1CC1CCCO1 (centres undefined),4,-2,-9,-1,.
COc1cc(/C=N/NC(=O)/C(=C\c2ccc([N+](=O)[O-])cc2)NC(=O)c2ccccc2)cc(OC)c1O,4,10,-7,28,.
O=C(Cc1cccc2ccccc12)NN=Cc1ccc2c(c1)CCC2,0,4,-7,4,.
COC(=O)c1cc(C(=O)OCC(=O)NC(=O)NCc2ccccc2)cc([N+](=O)[O-])c1,0,-5,-4,5,.
COc1ccc(N2CCN(C3CCN(S(=O)(=O)c4ccc(F)cc4)CC3)CC2)cc1,0,-6,9.5*,0,-4
Cc1cc(C)c2c(n1)nn1c(N3CCN(c4ccccc4C)CC3)cc(C)nc21,1,0,7.7*,2,-1

# Assay outcomes from PubChem BioAssay.
